Results published in PubChem BioAssay (NCATS).
Results filed as inconclusive are left out. The source made the active and inactive calls. Unless noted, the call rests on the fitted dose curve; in most records, active means well fitted curve in the direction sought with a large enough effect; inconclusive means small, poorly fitted or top-dose-only effect, or another doubt; inactive means no such curve, though single readings can be large; an effect the other way counts as inactive or inconclusive.

What was measured:
[1] = High-throughput drug toxicity screening in the BPDCN cell line Gen2.2 (AID 1224824; call rule not given here;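 further: cells exposed to compounds for 48 h before reading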); conditions: Gen2.2 BPDCN cells; at 45.8 µM (top of the series) unless noted
Outline: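 Gen2.2 cells, 500 per well in phenol red-free RPMI with 10% FBS, exposed to compounds 48 h at 37 C, 5% CO2; viability by CellTiter-Glo luminescence. Percent activity scaled to DMSO (100%) and 9.2 uM bortezomib final (0%).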

[2] = High-throughput drug toxicity screening in the BPDCN cell line Cal-1 (AID 1224825; call rule not given here); conditions: Cal-1 BPDCN cell viability, qHTS; at 45.8 µM (top of the series) unless noted
Outline: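 Viability of the BPDCN line Cal-1 is measured as ATP-based luminescence (CellTiter-Glo) following 48 h incubation with compounds. Percent activity uses DMSO-treated wells as 100% and 9.2 uM bortezomib as 0%.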

[3] = qHTS assay for measurement of the activity of small molecule inhibitors on Zika virus induced Caspase-3 activity in human iPSC derived neural progenitor cells (hNPCs) (AID 1224857); conditions: hNPCs ZIKV-induced caspase-3/7, Caspase-Glo luminescence, 6 h; series mostly up to 45.7 µM; further: % of control where 0% means no effect; nearly all actives have a fitted effect of over 65% in size
Outline: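 Human iPSC-derived neural progenitor cells pretreated 1 hr with compounds, then infected with Zika virus (2 FFU/cell) for 6 hours at 37 C. Caspase-3/7 measured by Caspase-Glo luminescence; % inhibition calculated from induction scaled to uninfected (0%) and infected (100%) wells.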

[4] = qHTS assay for measurement of the activity of small molecule inhibitors on Zika virus induced Caspase-3 activity in human astrocytoma cells (AID 1224859); conditions: SNB-19 ZIKV-induced caspase-3/7, luminescence, 6 h; series mostly up to 45.7 µM;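 further: plate controls were ZIKV-infected untreated cells for no effect and uninfected cells for full effect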
Outline: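 SNB-19 astrocytoma cells, 250/well, pretreated 1 h with compounds, then Zika virus at 2 FFU/cell for 6 h at 37 C; Caspase-Glo 3/7 luminescence after 30 min; percent inhibition normalised to uninfected and infected controls.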

[5] = qHTS profiling of the MIPE4 collection as inhibitors of Plasmodium falciparum (3D7) proliferation (AID 743344; call rule not given here;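 further: scaled between DMSO vehicle wells and 0.29 µM artemisinin as full inhibition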); conditions: P. falciparum 3D7 in erythrocytes, SYBR Green DNA fluorescence, 72 h; at 28.5 µM (top of the series) unless noted
Outline: (§1)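 Parasite DNA was quantified by SYBR Green I fluorescence (ex 485, em 535 nm) after overnight lysis in saponin/Triton buffer at room temperature. Cultures at 0.3% parasitemia and 2.5% hematocrit were first exposed to compound for 72 h at 37 C; signals were normalised to artemisinin (0.29 uM) and vehicle wells.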

[6] = qHTS profiling of the MIPE4 collection as inhibitors of Plasmodium falciparum (DD2) proliferation (AID 743345; call rule not given here); conditions: P. falciparum Dd2 in erythrocytes, SYBR Green DNA, 72 h; at 28.5 µM (top of the series) unless noted
Outline: as §1

[7] = qHTS profiling of the MIPE4 collection as inhibitors of Plasmodium falciparum (DD2) proliferation (Rep 2) (AID 743346; call rule not given here); conditions: P. falciparum Dd2 in erythrocytes, SYBR Green DNA, 72 h; at 28.5 µM (top of the series) unless noted
Outline: as §1

[8] = qHTS profiling of the MIPE4 collection as inhibitors of Plasmodium falciparum (HB3) proliferation (AID 743347; call rule not given here;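 further: plate controls were DMSO vehicle wells for no effect and artemisinin wells for full effect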); conditions: P. falciparum HB3 in erythrocytes, SYBR Green DNA, 72 h; at 28.5 µM (top of the series) unless noted
Outline: as §1

[9] = qHTS profiling for inhibitors of Plasmodium falciparum (DD2) proliferation (AID 743323; call rule not given here); conditions: lower = more inhibition
Outline: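 Parasite DNA quantified by SYBR Green fluorescence (ex 485, em 535 nm) after saponin/Triton lysis and overnight dark incubation. Cultures: 0.3% parasitemia, 2.5% hematocrit, 72 h, 37 C; data scaled between DMSO and 0.29 uM artemisinin.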

[10] = qHTS profiling for inhibitors of Plasmodium falciparum (HB3) proliferation (AID 743324); conditions: Plasmodium falciparum HB3 blood-stage proliferation;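 further: 100% = DMSO vehicle wells and 0% = artemisinin-treated control wells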
Outline: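 SYBR Green fluorescence (485 ex/535 em) of lysed cultures, incubated overnight at room temperature in the dark, quantifies parasite DNA. Infected erythrocytes at 0.3% parasitemia and 2.5% hematocrit were exposed 72 h; values normalized to DMSO and 0.29 uM artemisinin controls.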

SMILES	cell viability, % of control (lower = more cytotoxic) [1]	viability (% of control) [2]	Potency [3]	Potency [4]	parasite growth, % of DMSO control [5]	parasite growth remaining, % of DMSO control (lower = more inhibition) [6]	parasite growth, % of control (lower = inhibition) [7]	growth, % of control [8]	activity, percent of control ([9]; at 28.7 µM (top of the series)) [%]	activity, percent of control ([9]; at 57.5 µM (top of the series)) [%]	remaining proliferation (% of control), lower = more inhibition ([10]; at 28.7 µM (top of the series)) [%]	remaining proliferation (% of control), lower = more inhibition ([10]; at 57.5 µM (top of the series)) [%]
O=C(CCCN1CCC(O)(c2ccc(Cl)cc2)CC1)c1ccc(F)cc1	58.3%	48.3%	inactive	inactive								
COc1ccc2c(c1)c(CC(=O)O)c(C)n2C(=O)c1ccc(Cl)cc1	127%	104%	inactive	inactive	55.7%	103%	127%	83.6%				
CN(CCOc1ccc(NS(C)(=O)=O)cc1)CCc1ccc(NS(C)(=O)=O)cc1	181%	112%	inactive	inactive	115%	89.2%	119%	56.2%				
C[C@@H]1CC(=O)NN=C1c1ccc(NN=C(C#N)C#N)cc1	7.71%	5.81%	inactive	inactive	8.76%	6.4%	33.2%	9.14%				
CC(COc1ccccc1)N(CCCl)Cc1ccccc1 (configuration not stated)	82.3%	45%	inactive	inactive	90.3%	26.2%	27%					
CC(C)NCC(O)COc1ccc(CCOCC2CC2)cc1 (configuration not stated)	88.1%	97%	inactive	inactive	77%	89.8%	46.9%	57.9%				
Cc1ccc(C(=O)Nc2ccc(S(=O)(=O)O)c3cc(S(=O)(=O)O)cc(S(=O)(=O)O)c23)cc1NC(=O)c1cccc(NC(=O)Nc2cccc(C(=O)Nc3cc(C(=O)Nc4ccc(S(=O)(=O)O)c5cc(S(=O)(=O)O)cc(S(=O)(=O)O)c45)ccc3C)c2)c1	58.9%	102%	inactive	inactive	19.9%	75.7%	23.2%	66.1%				
CC(C(=O)O)c1cccc(C(=O)c2ccccc2)c1 (configuration not stated)	152%	103%	inactive	inactive								
CN(C)C(=O)C(CCN1CCC(O)(c2ccc(Cl)cc2)CC1)(c1ccccc1)c1ccccc1	71%	12.1%	inactive	inactive								
CC(C)Cc1ccc(C(C)C(=O)O)cc1 (configuration not stated)	116% [at 23.2 µM]	113% [at 23.2 µM]	inactive	inactive	112% [at 9.64 µM]	99.8% [at 9.64 µM]	162% [at 9.64 µM]	94.2% [at 9.64 µM]				
NS(=O)(=O)c1cc2c(cc1Cl)NCNS2(=O)=O	159%	125%	inactive	inactive	53.2%	53.5%	39.6%	40.8%				
COc1cc2nc(N(C)CCCNC(=O)C3CCCO3)nc(N)c2cc1OC (configuration not stated)	230%	115%	inactive	inactive	64%	88.3%	63%	67.3%				
COc1ccc(CCN(C)CCCC(C#N)(c2ccc(OC)c(OC)c2)C(C)C)cc1OC (configuration not stated)	96.5% [at 92.2 µM]	105% [at 92.2 µM]	inactive	inactive								
CN1CCC(=C2c3ccccc3C=Cc3ccccc32)CC1	106%	35%	inactive	inactive	15%	36%	35.3%	12.5%				
CN1C2CCC1CC(OC(=O)C(CO)c1ccccc1)C2 (configuration not stated)	172%	113%	inactive	inactive								
Nc1nnc(-c2cccc(Cl)c2Cl)c(N)n1	86.5%	36.7%	inactive	inactive	93.8%	98%	104%	98.1%				
Cn1cnc2c1c(=O)[nH]c(=O)n2C	12.2%	13.2%	inactive	inactive	8.09%	7%	25.4%	9%				
CCN1CCCC1CNC(=O)c1cc(S(=O)(=O)CC)c(N)cc1OC (configuration not stated)	143%	55.1%	inactive	inactive	93.7%	99.9%	50.9%	101%				
Fc1ccc([C@@H]2CCNC[C@H]2COc2ccc3c(c2)OCO3)cc1	66.2%	79%	inactive	inactive	35.7%	39.5%	34.6%	58.5%				
Cc1ccc(-c2cc(C(F)(F)F)nn2-c2ccc(S(N)(=O)=O)cc2)cc1	250%	90.2%	inactive	inactive	21.9%	64.9%	35%	7.95%	45.8	21.2	12.9	16
COc1cc2c(c(OC)c1OC)-c1ccc(OC)c(=O)cc1[C@@H](NC(C)=O)CC2	10.1%	11.2%	inactive	inactive								
C[C@H]1c2cccc(O)c2C(O)=C2C(=O)[C@]3(O)C(O)=C(C(N)=O)C(=O)[C@@H](N(C)C)[C@@H]3[C@@H](O)[C@@H]21	12.3%	19.9%	inactive	inactive	6.81%	28.6%	14.3%	12.4%	12.8		15.7	
O=C(C1CCCCC1)N1CC(=O)N2CCc3ccccc3C2C1 (configuration not stated)	246%	105%	inactive	inactive	61.4%	89.3%						
CC[C@@]1(O)C(=O)OCc2c1cc1n(c2=O)Cc2cc3c(CN(C)C)c(O)ccc3nc2-1	14.6%	3.81%	inactive	inactive	13.9%	16.9%	33.7%	21.3%	12.8			
